Shown are actives, neighbours in structure and some others; about 2.3% of the full set was active somewhere.
CHT block: inhibits the human high affinity choline transporter. CHT-expressing cells, membrane potential dye, choline response; hits give low values. B-score at 10 µM. hit rate 0.86% among 310,000. AID 488975;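 active means B-score over 3 SD under the library average, and starting fluorescence ratio not unusually high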;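 further: choline stimulus applied at its EC90 after an EC20 pre-addition; B-score computed on integrated fluorescence ratio after choline addition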
Target sequence (Q9GZV3 whole entry, looked up): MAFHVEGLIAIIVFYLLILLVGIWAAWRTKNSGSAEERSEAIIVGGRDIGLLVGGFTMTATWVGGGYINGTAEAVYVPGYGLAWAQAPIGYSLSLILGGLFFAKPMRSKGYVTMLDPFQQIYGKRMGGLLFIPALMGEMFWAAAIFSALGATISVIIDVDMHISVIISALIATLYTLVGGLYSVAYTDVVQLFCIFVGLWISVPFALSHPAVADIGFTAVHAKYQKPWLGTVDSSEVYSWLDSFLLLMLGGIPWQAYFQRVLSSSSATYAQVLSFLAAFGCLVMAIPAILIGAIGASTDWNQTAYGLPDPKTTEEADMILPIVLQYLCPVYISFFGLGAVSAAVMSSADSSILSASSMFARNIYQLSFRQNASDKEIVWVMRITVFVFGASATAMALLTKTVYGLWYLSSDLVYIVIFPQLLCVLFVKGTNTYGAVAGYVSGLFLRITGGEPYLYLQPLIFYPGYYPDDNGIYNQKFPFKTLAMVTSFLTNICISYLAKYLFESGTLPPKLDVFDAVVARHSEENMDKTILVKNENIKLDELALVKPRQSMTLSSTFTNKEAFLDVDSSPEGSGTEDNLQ
ANO1 block: inhibitors of mouse TMEM16A calcium-activated chloride channel. AID 588511. hit rate 1.2% among 310,000. normalized B-score (activity score, 25-100; higher = stronger inhibition) at 10 µM. Q8BHY3. HEK293 TMEM16A/YFP iodide influx fluorescence, ionomycin;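 active means ratio plate-corrected score three or more library SD toward inhibition, starting fluorescence score within five deviations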;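 further: score derived from kinetic fluorescence span divided by baseline fluorescence per well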
TMEM16A act: activators or potentiators of mouse TMEM16A chloride channel | hit rate 0.3% among 340,000 | B-score at 10 µM | HEK293 TMEM16A/YFP-H148Q/I152L, iodide quench fluorescence; hits give low values | Q8BHY3;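 active means fluorescence-ratio B-score plate-corrected deviation score at least 3 library SD below zero, with starting fluorescence score within 5 deviations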;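 further: channel opened by trigger with iodide after compound preincubation; score built on the fluorescence ratio of max minus min over baseline; more negative score means more quench and so TMEM16A activation or potentiation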
CHT PAM: allosteric activators of human choline transporter CHT; CHT-expressing cells, membrane potential dye, choline EC20; hits give high values; LV-AA mutant CHT in HEK293 cells; B-score at 10 µM; hit rate 0.49% among 310,000; AID 488977;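 active means initial fluorescence not abnormally high and integrated response B-score, plate-corrected, over 3 SD above library mean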
TMEM16A reconf: TMEM16A (mouse) chloride channel inhibition, re-confirmation. hit rate 39% among 2,300. shares compounds with ANO1 block. AID 652189. HEK293 TMEM16A/YFP-H148Q, iodide quench fluorescence; ionomycin added to raise cell calcium. inhibition, % at 10 µM;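 active means mean duplicate percent inhibition, scaled so buffer wells are 0 and the reference blocker 100, over three buffer SD above buffer mean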
TMEM16A Ca cntr: calcium mobilization counter-screen hit for TMEM16A inhibitor series | calcium response (% of ionomycin), % at 10 µM | AID 652231 | shares compounds with ANO1 block | TMEM16A/YFP HEK293, Fluo4 calcium mobilization | hit rate 2% among 2,300;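 active means duplicate-averaged calcium signal over 20% of the ionomycin maximum, relative to buffer baseline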;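 further: each well's signal is peak minus trough fluorescence divided by its pre-addition baseline; 0% = buffer wells and 100% = ionomycin wells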
YFP-HEK293 quench: acts in parental YFP-HEK293 cells lacking TMEM16A, counter-screen | shares compounds with ANO1 block | iodide YFP quench, ionomycin | YFP ratio F(max-min)/F0 at 10 µM | 2,300 tested, under 10 active | AID 652233;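 active means yellow fluorescent protein signal ratio exceeding the buffer control mean by over 5 SD of those controls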;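 further: ratio is mean of duplicate wells from kinetic YFP trace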
ClC-1 rat inh: rat ClC-1 inhibition, TMEM16A specificity screen | shares compounds with ANO1 block | CHO ClC-1-YFP, iodide influx fluorescence quench; iodide control reads 0, buffer control 100 | ratio percent, % at 10 µM | 2,300 tested, under 10 active | AID 652236;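 active means duplicate-mean ratio percent above the mean of iodide-only control wells, which defines zero, plus 5 of their SD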;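 further: higher percent means stronger block of ClC-1 iodide influx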
Starred values were filed as active, the others as inactive; i = inactive; . = no result shown.

SMILES	CHT block	ANO1 block	TMEM16A act	CHT PAM	TMEM16A reconf	TMEM16A Ca cntr	YFP-HEK293 quench	ClC-1 rat inh
CCNC(=O)/C(C#N)=C/c1c(N2CCN(c3cccc(Cl)c3)CC2)nc2c(C)cccn2c1=O	i	i	i	i	.	.	.	.
COc1cc(OC)cc(-c2ncc3ccccn23)c1	i	100*	i	i	i	i	-1.02	-7.5
CS(=O)(=O)c1ccc(Cl)c(C(=O)OCC(=O)NC2CCCCCCC2)c1	.	.	i	.	.	.	.	.
CCN(c1ccccc1)S(=O)(=O)c1ccc(OC)c(NC(=O)CCc2nc3ccccc3c(=O)[nH]2)c1	i	i	i	i	.	.	.	.
O=C(CCC(=O)OCC(=O)c1ccc(F)cc1)NC1CCCCC1	i	25*	i	i	i	i	-1.08	-13.5
CCNC(=S)NNC(=O)c1cc(-c2cccc(OCC)c2)nc2ccccc12	i	25*	i	i	i	i	-1.07	-5.0
COc1ccccc1-c1c(C)nn2c(N3CCOCC3)cc(C)nc12	i	i	i	i	.	.	.	.
CCC(C)N(C(=O)c1csnn1)C(C(=O)NC(C)(C)C)c1ccccc1 (stereo unspecified)	i	i	.	i	i	i	-1.24	2.0
CC1CCCCN1C(=O)CCc1nnc(Cc2c[nH]c3ccccc23)o1 (stereo unspecified)	i	i	i	i	.	.	.	.
Cc1cccc(NC(=O)/C(C#N)=C\c2cccnc2)c1	i	25*	i	i	27.5%*	i	-0.978	-12.0
O=C(NC1=NCCS1)c1ccc(Cl)c(S(=O)(=O)N2CCCC2)c1	i	25*	i	i	i	i	-0.977	-6.0
CCCSc1nc(C)cc(C)c1S(=O)(=O)c1ccccc1C	i	100*	i	i	i	i	-1.28	-4.0
COCCCNC(=O)/C(C#N)=C/c1c(N2CCN(c3ccccc3)CC2)nc2ccccn2c1=O	i	i	i	i	.	.	.	.
Cc1ccc(NCSc2ccc(Cl)cc2)cc1	.	.	i	.	.	.	.	.
COCCN1CCN(c2cc(-c3ccccc3)nc3cc(-c4cccc(F)c4)nn23)CC1	i	100*	i	i	i	i	-1.12	-9.0
O=C(c1ccco1)N1CCN(C(=O)C2CCN(S(=O)(=O)c3cccc4nsnc34)CC2)CC1	i	100*	i	i	i	i	-1.06	-11.5
Cc1ccc(C(=O)N2CCNC(=O)C2CC(=O)Nc2ccc(F)cc2)cc1C (stereo unspecified)	i	i	i	i	.	.	.	.
CCOC(=O)N1CCC(N(C(=O)Nc2ccc(Cl)c(Cl)c2)C(C)CC)CC1 (stereo unspecified)	i	25*	i	i	i	i	-1.08	-11.0
CCOC(=O)c1ccc2c(c1)N(CC(=O)N1CCCCC1)C(=O)C(C)(C)O2	i	100*	i	i	i	i	-1.22	-4.0
CCc1cc2c(=O)n(Cc3ccccc3)c(SC3CCOC3=O)nc2s1 (stereo unspecified)	i	i	i	i	.	.	.	.
Cc1ccnc2nc(C(=O)NC3=NCCS3)nn12	i	i	i	i	.	.	.	.
CC(C)CCOc1cccc(OCC(=O)Nc2ccncc2)c1	i	25*	i	i	17.0%*	i	-1.23	-8.5
COc1ccc(OCC(O)Cn2c(=N)n(CCN3CCCCC3)c3ccccc32)cc1 (stereo unspecified)	i	i	i	i	.	.	.	.
CCOC(=O)C1CCN(C(=O)c2ccc(OCC(=O)Nc3cccc(C(F)(F)F)c3)c(OC)c2)CC1	i	25*	i	i	28.5%*	i	-1.1	-19.0
C/C(=N\OCC(=O)OCC(=O)N(Cc1ccccc1)C(C)(C)C)c1ccc2c(c1)OCO2	i	i	i	i	.	.	.	.
SMILES	CHT block	ANO1 block	TMEM16A act	CHT PAM	TMEM16A reconf	TMEM16A Ca cntr	YFP-HEK293 quench	ClC-1 rat inh
O=C1C2C(c3ccccc3)CC=CC2[C@H](c2ccc(C(F)(F)F)cc2)N1Cc1ccccc1 (stereo partly specified)	i	25*	i	i	i	i	-1.11	-9.5
Cc1cc(C)cc(OCC(=O)N2N=C(c3cccnc3)CC2(O)C(F)(F)F)c1 (stereo unspecified)	i	i	i	i	.	.	.	.
COc1ccc2cc3cc(C(=O)N4CCN(Cc5ccc6c(c5)OCO6)CC4)oc3nc2c1	i	25*	i	i	i	i	-1.11	-4.5
COc1nc2ccccc2c(=O)n1OCC(C)C	i	i	i	i	.	.	.	.
CNC(=O)CNC(=O)Nc1ccc(C)cc1	i	i	i	i	.	.	.	.
CC1(C)CC[C@]2(CO)CC[C@]3(C)C(=CCC4[C@@]5(C)CC[C@H](O)[C@@](C)(CO)C5CC[C@]43C)[C@@H]2C1 (stereo partly specified)	.	.	i	.	.	.	.	.
O=C(Nc1ccccc1)Nc1ccc(Cl)c(S(=O)(=O)N2CCOCC2)c1	i	100*	i	i	28.5%*	i	-0.91	-11.5
O=S(=O)(c1ccc2c(c1)OCCO2)N1CCN(c2ncnc3sccc23)CC1	i	25*	i	i	17.0%*	i	-1.05	-19.0
Cc1ccc(C)c(C(=O)CSc2nc(N)cc(=O)[nH]2)c1	i	i	i	i	.	.	.	.
CCOCCCNC(=O)CN1N=C(c2ccc(C)cc2)CCC1=O	i	i	i	i	.	.	.	.
CC(C)Cc1ccc(C(C)C(=O)Nc2cccnc2)cc1 (stereo unspecified)	i	25*	i	i	52.5%*	i	-1.1	-12.5
CCOC(=O)C1=CN(Cc2ccco2)S(=O)(=O)N(CC)C1c1ccc(F)c(Cl)c1 (stereo unspecified)	.	.	i	.	.	.	.	.
Cc1nc(CN(C)C(=O)c2cc(COc3ccc4ncccc4c3)on2)cs1	i	100*	i	i	18.5%*	i	-1.04	-25.0
COc1ccc(S(=O)(=O)N2CCOCC2)cc1NC(=O)CSc1nnc2n1CCCCC2	.	.	i	.	.	.	.	.
CN(C)C1(CNC(=O)C2CCN(S(=O)(=O)c3cc(Cl)ccc3Cl)CC2)CCCCC1	i	i	i	i	.	.	.	.
CCOc1ccc(N(C)S(=O)(=O)c2cc(-c3cc(C)no3)ccc2C)cc1	i	100*	i	i	31.0%*	i	-0.923	-16.0
CC(C)(C)NC(=O)Cn1c(SCC(N)=O)nc2ccccc21	i	100*	i	i	i	i	-1.07	-8.0
